# About 410 targets per protein were measured; listed, in parts, are those with the strongest signals and a random draw of the rest.
# Experiments:
# Test in all cases: glycan array binding signal (z-score within array); higher = stronger binding
# Settings in all cases: glycan notation: IUPAC condensed, linker removed
# Fuc(a1-2)Gal = biological target: Fuc(a1-2)Gal
# Outline: (§1)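 The binding signal is a Z-score computed within each array and averaged over linkers. Arrays of the same protein sequence at different concentrations or buffers were also averaged together. Data originate from 3228 arrays in the Consortium for Functional Glycomics database, kept only where the protein sequence was available.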
# [1] = biological target: Fuc(a1-2)Gal(b1-3)GlcNAc(b1-3)[Fuc(a1-2)Gal(b1-3)GlcNAc(b1-6)]GalNAc
# Outline: as §1
# [2] = biological target: Fuc(a1-2)Gal(b1-3)[Fuc(a1-4)]GlcNAc(b1-2)Man(a1-3)[Fuc(a1-2)Gal(b1-3)[Fuc(a1-4)]GlcNAc(b1-2)Man(a1-6)]Man(b1-4)GlcNAc(b1-4)[Fuc(a1-6)]GlcNAc(b1-4)[Fuc(a1-6)]GlcNAc
# Outline: as §1
# [3] = biological target: Fuc(a1-2)Gal(b1-4)GlcNAc(b1-2)Man(a1-3)[Fuc(a1-2)Gal(b1-4)GlcNAc(b1-2)Man(a1-6)]Man(b1-4)GlcNAc(b1-4)GlcNAc
# Outline: as §1
# [4] = biological target: Fuc(a1-2)Gal(b1-4)GlcNAc(b1-6)GalNAc
# Outline: as §1
# Fuc(a1-2)Gal6S(b1-4)Glc = biological target: Fuc(a1-2)Gal6S(b1-4)Glc
# Outline: as §1
# [5] = biological target: Fuc(a1-2)[Gal(a1-3)]Gal(b1-4)[Fuc(a1-3)]GlcNAc(b1-3)GalNAc
# Outline: as §1
# [6] = biological target: Fuc(a1-2)[GalNAc(a1-3)]Gal(b1-4)GlcNAc(b1-2)Man(a1-3)[Fuc(a1-2)[GalNAc(a1-3)]Gal(b1-4)GlcNAc(b1-2)Man(a1-6)]Man(b1-4)GlcNAc(b1-4)[Fuc(a1-6)]GlcNAc
# Outline: as §1
# [7] = biological target: Fuc(a1-2)[GalNAc(a1-3)]Gal(b1-4)[Fuc(a1-3)]GlcNAc(b1-3)GalNAc
# Outline: as §1
# [8] = biological target: Fuc(a1-3)[GalNAc(b1-4)]GlcNAc
# Outline: as §1
# [9] = biological target: Fuc(a1-3)[GalNAc(b1-4)]GlcNAc6S
# Outline: as §1
# Gal(a1-2)Gal = biological target: Gal(a1-2)Gal
# Outline: as §1
# [10] = biological target: Gal(a1-3)Gal(b1-4)GlcNAc(b1-6)GalNAc
# Outline: as §1
# [11] = biological target: Gal(b1-3)GalNAc(b1-4)[Neu5Ac(a2-3)]Gal(b1-4)Glc
# Outline: as §1
# [12] = biological target: Gal(b1-3)GlcNAc(b1-2)[Gal(b1-3)GlcNAc(b1-6)]Man(a1-6)[Gal(b1-3)GlcNAc(b1-2)Man(a1-3)]Man(b1-4)GlcNAc(b1-4)GlcNAc
# Outline: as §1
# [13] = biological target: Gal(b1-3)GlcNAc(b1-3)Gal(b1-4)GlcNAc(b1-2)Man(a1-3)[Gal(b1-3)GlcNAc(b1-3)Gal(b1-4)GlcNAc(b1-2)Man(a1-6)]Man(b1-4)GlcNAc(b1-4)GlcNAc
# Outline: as §1
# [14] = biological target: Gal(b1-3)GlcNAc(b1-3)Gal(b1-4)[Fuc(a1-3)]GlcNAc(b1-6)[Gal(b1-3)GlcNAc(b1-3)]Gal(b1-4)Glc
# Outline: as §1
# [15] = biological target: Gal(b1-3)GlcNAc(b1-6)GalNAc
# Outline: as §1
# [16] = biological target: Gal(b1-3)[Neu5Ac(a2-6)]GalNAc
# Outline: as §1
# [17] = biological target: Gal(b1-4)GalNAc(a1-3)[Fuc(a1-2)]Gal(b1-4)GlcNAc
# Outline: as §1
# [18] = biological target: Gal(b1-4)GlcNAc(b1-2)Man(a1-3)[Gal(b1-4)GlcNAc(b1-2)Man(a1-6)][GlcNAc(b1-4)]Man(b1-4)GlcNAc(b1-4)[Fuc(a1-6)]GlcNAc
# Outline: as §1
# [19] = biological target: Gal(b1-4)GlcNAc(b1-2)[Gal(b1-4)GlcNAc(b1-4)]Man(a1-3)[Gal(b1-4)GlcNAc(b1-2)Man(a1-6)]Man(b1-4)GlcNAc(b1-4)GlcNAc
# Outline: as §1
# Gal3S(b1-4)GlcNAc = biological target: Gal3S(b1-4)GlcNAc
# Outline: as §1
# [20] = biological target: Gal3S(b1-4)[Fuc(a1-3)]GlcNAc
# Outline: as §1
# Gal3S6S(b1-4)GlcNAc6S = biological target: Gal3S6S(b1-4)GlcNAc6S
# Outline: as §1
# Gal4S6S(b1-4)GlcNAc = biological target: Gal4S6S(b1-4)GlcNAc
# Outline: as §1
# GalNAc(b1-4)Gal(b1-4)Glc = biological target: GalNAc(b1-4)Gal(b1-4)Glc
# Outline: as §1
# GalNAc(b1-4)GlcNAc = biological target: GalNAc(b1-4)GlcNAc
# Outline: as §1
# [21] = biological target: Glc(a1-4)Glc(a1-4)Glc(a1-4)Glc
# Outline: as §1
# Glc(a1-6)Glc(a1-6)Glc = biological target: Glc(a1-6)Glc(a1-6)Glc
# Outline: as §1
# [22] = biological target: Glc(a1-6)Glc(a1-6)Glc(a1-6)Glc
# Outline: as §1
# [23] = biological target: GlcNAc(b1-3)Gal(b1-4)GlcNAc(b1-3)Gal(b1-4)GlcNAc
# Outline: as §1
# [24] = biological target: GlcNAc(b1-3)Gal(b1-4)GlcNAc(b1-3)Gal(b1-4)GlcNAc(b1-3)Gal(b1-4)GlcNAc(b1-2)Man(a1-3)[GlcNAc(b1-3)Gal(b1-4)GlcNAc(b1-3)Gal(b1-4)GlcNAc(b1-3)Gal(b1-4)GlcNAc(b1-2)Man(a1-6)]Man(b1-4)GlcNAc(b1-4)GlcNAc
# Outline: as §1
# [25] = biological target: GlcNAc(b1-3)[GlcNAc(b1-4)][GlcNAc(b1-6)]GlcNAc
# Outline: as §1
# Man(a1-3)[Man(a1-6)]Man = biological target: Man(a1-3)[Man(a1-6)]Man
# Outline: as §1
# [26] = biological target: Man(a1-3)[Man(a1-6)]Man(a1-6)[Man(a1-3)]Man
# Outline: as §1
# [27] = biological target: Man(a1-3)[Man(a1-6)]Man(b1-4)GlcNAc(b1-4)[Fuc(a1-6)]GlcNAc
# Outline: as §1
# Man(a1-6)Man = biological target: Man(a1-6)Man
# Outline: as §1
# [28] = biological target: Neu5Ac(a2-3)Gal(b1-3)GlcNAc(b1-2)Man(a1-3)[Neu5Ac(a2-3)Gal(b1-3)GlcNAc(b1-2)Man(a1-6)]Man(b1-4)GlcNAc(b1-4)GlcNAc
# Outline: as §1
# [29] = biological target: Neu5Ac(a2-3)Gal(b1-4)GlcNAc(b1-2)Man
# Outline: as §1
# [30] = biological target: Neu5Ac(a2-3)Gal(b1-4)GlcNAc(b1-2)Man(a1-3)[GlcNAc(b1-4)][Neu5Ac(a2-3)Gal(b1-4)GlcNAc(b1-2)Man(a1-6)]Man(b1-4)GlcNAc(b1-4)GlcNAc
# Outline: as §1
# [31] = biological target: Neu5Ac(a2-3)Gal(b1-4)GlcNAc(b1-2)Man(a1-3)[Neu5Ac(a2-3)Gal(b1-4)GlcNAc(b1-2)Man(a1-6)]Man(b1-4)GlcNAc(b1-4)[Fuc(a1-6)]GlcNAc
# Outline: as §1
# [32] = biological target: Neu5Ac(a2-3)Gal(b1-4)GlcNAc(b1-3)Gal
# Outline: as §1
# [33] = biological target: Neu5Ac(a2-3)Gal(b1-4)GlcNAc(b1-3)Gal(b1-4)GlcNAc(b1-3)Gal(b1-4)GlcNAc(b1-2)Man(a1-3)[Neu5Ac(a2-3)Gal(b1-4)GlcNAc(b1-3)Gal(b1-4)GlcNAc(b1-3)Gal(b1-4)GlcNAc(b1-2)Man(a1-6)]GalNAc
# Outline: as §1
# [34] = biological target: Neu5Ac(a2-3)Gal(b1-4)[Fuc(a1-3)]GlcNAc6S
# Outline: as §1
# [35] = biological target: Neu5Ac(a2-3)[GalNAc(b1-4)]Gal(b1-4)Glc
# Outline: as §1
# [36] = biological target: Neu5Ac(a2-6)Gal(b1-4)GlcNAc(b1-2)Man(a1-6)[GlcNAc(b1-2)Man(a1-3)]Man(b1-4)GlcNAc(b1-4)GlcNAc
# Outline: as §1
# [37] = biological target: Neu5Ac(a2-6)Gal(b1-4)GlcNAc(b1-3)Gal(b1-4)GlcNAc(b1-3)Gal(b1-4)GlcNAc(b1-2)Man(a1-3)[Neu5Ac(a2-6)Gal(b1-4)GlcNAc(b1-3)Gal(b1-4)GlcNAc(b1-3)Gal(b1-4)GlcNAc(b1-2)Man(a1-6)]GalNAc
# Outline: as §1
# [38] = biological target: Neu5Ac(a2-6)Gal(b1-4)GlcNAc(b1-3)Gal(b1-4)GlcNAc(b1-6)[Gal(b1-3)]GalNAc
# Outline: as §1
# [39] = biological target: Neu5Ac(a2-6)Gal(b1-4)GlcNAc(b1-3)[Neu5Ac(a2-6)Gal(b1-4)GlcNAc(b1-6)]GalNAc
# Outline: as §1
# [40] = biological target: Neu5Gc(a2-8)Neu5Gc(a2-3)Gal(b1-4)GlcNAc(b1-3)Gal(b1-4)GlcNAc
# Outline: as §1
# [41] = biological target: Neu5Gc(a2-8)Neu5Gc(a2-6)Gal(b1-4)GlcNAc
# Outline: as §1
binder,measurement,setting,value
Clone730PsrP (Streptococcus pneumoniae) (protein) MDHHHHHHHHHHASENLYFQGAMVVGSQTAAATEATAKKVEEDRKKPASDYVASVTNVNLQSYAKRRKRSVDSIEQLLASIKNAAVFSGNTIVNGAPAINASLNIAKSETKVYTGEGVDSVYRVPIYYKLKVTNDGSKLTFTYTVTYVNPKTNDLGNISSMRPGYSIYNSGTSTQTMLTLGSDLGKPSGVKNYITDKNGRQVLSYNTSTMTTQGSGYTWGNGAQMNGFFAKKGYGLTSSWTVPITGTDTSFTFTPYAARTDRIGINYFNGGGKVVESSTT,glycan array binding signal (z-score),Fuc(a1-2)Gal,0.412
same,glycan array binding signal (z-score),[1],1.96
same,glycan array binding signal (z-score),[2],-0.364
same,glycan array binding signal (z-score),[3],-0.472
same,glycan array binding signal (z-score),[4],1.79
same,glycan array binding signal (z-score),Fuc(a1-2)Gal6S(b1-4)Glc,-0.11
same,glycan array binding signal (z-score),[5],-0.513
same,glycan array binding signal (z-score),[6],2.17
same,glycan array binding signal (z-score),[7],0.059
same,glycan array binding signal (z-score),[8],0.389
same,glycan array binding signal (z-score),[9],0.499
same,glycan array binding signal (z-score),Gal(a1-2)Gal,-0.461
same,glycan array binding signal (z-score),[10],-0.459
same,glycan array binding signal (z-score),[11],2.82
same,glycan array binding signal (z-score),[12],19.3
same,glycan array binding signal (z-score),[13],-0.281
same,glycan array binding signal (z-score),[14],-0.518
same,glycan array binding signal (z-score),[15],-0.605
same,glycan array binding signal (z-score),[16],-0.508
same,glycan array binding signal (z-score),[17],-0.441
same,glycan array binding signal (z-score),[18],-0.249
same,glycan array binding signal (z-score),[19],-0.616
same,glycan array binding signal (z-score),Gal3S(b1-4)GlcNAc,0.189
same,glycan array binding signal (z-score),[20],0.82
same,glycan array binding signal (z-score),Gal3S6S(b1-4)GlcNAc6S,-0.38
same,glycan array binding signal (z-score),Gal4S6S(b1-4)GlcNAc,-0.324
same,glycan array binding signal (z-score),GalNAc(b1-4)Gal(b1-4)Glc,1.39
same,glycan array binding signal (z-score),GalNAc(b1-4)GlcNAc,0.829
same,glycan array binding signal (z-score),[21],2.03
same,glycan array binding signal (z-score),Glc(a1-6)Glc(a1-6)Glc,-0.273
same,glycan array binding signal (z-score),[22],2.73
same,glycan array binding signal (z-score),[23],-0.488
same,glycan array binding signal (z-score),[24],-0.481
same,glycan array binding signal (z-score),[25],-0.013
same,glycan array binding signal (z-score),Man(a1-3)[Man(a1-6)]Man,0.888
same,glycan array binding signal (z-score),[26],2.14
same,glycan array binding signal (z-score),[27],-0.591
same,glycan array binding signal (z-score),Man(a1-6)Man,3.24
same,glycan array binding signal (z-score),[28],0.657
same,glycan array binding signal (z-score),[29],1.83
same,glycan array binding signal (z-score),[30],-0.507
same,glycan array binding signal (z-score),[31],-0.658
same,glycan array binding signal (z-score),[32],-0.586
same,glycan array binding signal (z-score),[33],1.38
same,glycan array binding signal (z-score),[34],1.98
same,glycan array binding signal (z-score),[35],-0.647
same,glycan array binding signal (z-score),[36],-0.372
same,glycan array binding signal (z-score),[37],0.355
same,glycan array binding signal (z-score),[38],-0.382
same,glycan array binding signal (z-score),[39],-0.567
same,glycan array binding signal (z-score),[40],-0.565
same,glycan array binding signal (z-score),[41],-0.41
